From PubChem
Compounds with a hit are over-represented: about 6.9% of the library has one in this group of screens.
Vif-A3G inh – inhibitors of Vif-APOBEC3G interaction; Q9HC16; HeLa A3G-eYFP + Vif (tagged APOBEC3G with the HIV-1 protein that degrades it), YFP fluorescence, overnight; Potency, µM (highest dose often 46.1 µM), actives largely listed as inhibitors; 0.076% of 410,000 active; further: nearly all actives have a fitted effect of over 60% in size
Target sequence (Q9HC16 whole entry, looked up): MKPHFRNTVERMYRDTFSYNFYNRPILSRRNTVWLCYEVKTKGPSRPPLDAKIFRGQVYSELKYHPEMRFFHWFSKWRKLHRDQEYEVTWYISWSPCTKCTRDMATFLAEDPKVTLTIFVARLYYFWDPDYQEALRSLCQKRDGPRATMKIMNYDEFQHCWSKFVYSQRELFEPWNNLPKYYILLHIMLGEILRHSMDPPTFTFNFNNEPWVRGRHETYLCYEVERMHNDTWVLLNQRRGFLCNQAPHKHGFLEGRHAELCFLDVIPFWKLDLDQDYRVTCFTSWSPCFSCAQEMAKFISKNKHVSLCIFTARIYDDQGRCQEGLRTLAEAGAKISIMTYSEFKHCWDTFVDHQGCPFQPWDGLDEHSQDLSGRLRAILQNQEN
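Read-out is eYFP fluorescence (Ex 488/Em 500-530) from Vif-expressing HeLa A3G-eYFP cells; more signal means A3G escaped Vif-mediated degradation. Cells plated overnight, compound pinned in, incubated overnight at 37 deg C.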
Giardia kill – Giardia lamblia killing; Giardia lamblia trophozoite viability; activity change, % at 7.66 µM, hits read low; 0.15% of 340,000 active; AID 540267; in the data active means activity change below about -80%; inconclusive means between about -30% and that limit;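 further: parasites exposed to compound for two days anaerobically before the ATP read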
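Trophozoites 100 cells/well + cpd; 48 hrs, 37 deg C, anaerobic. ATPLite 1-Step added, 15-30 min RT, luminescence read (ATP-based viability).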
Vif-APOBEC3F blk – inhibitors of Vif-A3F interaction | HeLa A3F-eYFP + Vif (tagged APOBEC3F with the HIV-1 protein that degrades it), YFP fluorescence increase | Potency, µM (titrated, usually from 46.1 µM) | 0.2% of 390,000 active | AID 602313; further: nearly all actives have a fitted effect of over 65% in size
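HeLa cells stably expressing A3F-eYFP plus Vif, plated and incubated overnight at 37 deg C, then exposed to compounds overnight at 37 deg C. Blocked degradation read as raised yellow fluorescence (Ex 488/Em 500-530).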
SW480 rereplic – induces DNA re-replication in SW480 colon adenocarcinoma cells; Potency, µM (titrated, usually from 46.1 µM), hits mostly activators; SW480 DNA re-replication, Hoechst DNA content imaging, 48 h; 1.8% of 340,000 active; AID 624297; further: nearly all actives have a fitted effect of over 55% in size
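250 cells/well; 23 nL cpd via pin tool; 48 hr, 37 C, 5% CO2; Hoechst 40 min; imager read of total nuclear intensity, ex 405/em 500-530 nm.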
MCF10A rereplic – DNA re-replication induction in MCF 10a cells. MCF 10A DNA re-replication, Hoechst nuclear intensity, 48 h. Potency, µM (doses to about 46.1 µM), actives largely listed as activators. 2.9% of 350,000 active. AID 624296; further: nearly all actives have a fitted effect of over 50% in size
IL-1B inflam inh – inflammasome signaling inhibition, IL-1 beta readout; THP-1 LPS/ATP IL-1B secretion, AlphaLISA, 16 h; stronger effect = lower value; activity change, % at 57.5 µM; 4.7% of 360,000 active; in the data active means activity change below about -50%; inconclusive means mostly about -30% to -49%
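Secreted IL-1B measured by AlphaLISA bead assay after 16 h compound exposure of THP-1 cells; compounds (final up to 57.5 uM) added 1 h before LPS (250 ng/mL) and ATP (1.25 mM) stimulation; lower signal means less secretion.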
A number is an active result; . = inactive; ? = inconclusive; / = no result given. Unless noted, the call rests on the fitted dose curve; in most records, active means well fitted curve in the direction sought with a large enough effect; inconclusive means small, poorly fitted or top-dose-only effect, or another doubt; inactive means no such curve, though single readings can be large; an effect the other way counts as inactive or inconclusive.

SMILES	Vif-A3G inh	Giardia kill	Vif-APOBEC3F blk	SW480 rereplic	MCF10A rereplic	IL-1B inflam inh
CCOC(=O)C1=C(CC)Nc2ccccc2N=C1NC(=O)c1oc2ccccc2c1C	.	.	.	.	?	?
Cc1ccc(-c2c[n+](Cc3cccc(Cl)c3)c3n2CCC3)cc1	.	.	.	.	.	-81.1
Cc1cc(C)cc(NC(=O)CN2C(=O)CSc3ccc(S(=O)(=O)N4CCCC4)cc32)c1	.	/	.	/	/	/
O=C(CCNS(=O)(=O)c1ccc2c(c1)CCN2C(=O)C1CC1)N1CCN(c2ccc(F)cc2)CC1	.	/	.	/	/	/
Cc1ccc(C)c(NC(=O)CS(=O)(=O)c2c[nH]c3ccccc23)c1	.	.	.	.	.	.
C=CCc1ccccc1OCC(O)CN1CCN(CCN2C(=O)c3cccc4cccc(c34)C2=O)CC1 (configuration not stated)	.	.	.	?	?	-70.5
O=C(C(=Cc1ccc(F)cc1)C(=O)c1ccccc1)c1ccccc1	?	/	/	/	/	-112
c1ccc(CN2CCc3[nH]c4ccccc4c3C2)cc1	.	.	.	.	.	.
CNC[C@@H](Cc1ccccc1)NC[C@@H](CC1CCCCC1)NCCCc1ccccc1	.	.	.	.	.	-101
Cc1ccc(S(=O)(=O)N2c3ccccc3OCC2c2ccccc2)cc1 (configuration not stated)	.	.	.	?	16µM	.
O=C(Nc1cccc2cccnc12)OC(Cl)(Cl)Cl	.	.	/	/	/	/
COc1ccc2nc(C)cc(Nc3ccc(C(=O)O)cc3)c2c1	.	.	.	?	.	.
C=CCOc1ccc(C2NC(=S)NC(C)=C2C(=O)c2ccccc2)cc1OC (configuration not stated)	.	.	.	.	.	.
CC1CCCCC1NC(=O)COC(=O)c1c2c(nc3ccccc13)/C(=C\c1ccco1)CC2 (configuration not stated)	.	.	.	?	18µM	?
COc1cccc(N2CC(NC(=O)COc3ccccc3F)CC2=O)c1 (configuration not stated)	.	/	.	/	/	/
C[n+]1c(/C=C/c2ccc(N)cc2)sc2ccccc21	.	/	/	/	/	/
Cc1c(Cl)cccc1NC(=O)Cn1nc(C(F)(F)F)c2c1CCC2	.	/	.	/	/	/
CCN(CC(=O)Nc1cccc(OC)c1)CC(=O)Nc1ccc(Br)c(C)c1	.	.	.	.	?	-68
Cc1[nH]c2ccccc2c1N=Nc1ccc(F)cc1	.	.	.	.	.	?
Cc1ccc(C)c(N2CCN(CCCNC(=O)Cn3cccc3C(=O)c3ccccc3C)CC2)c1	.	.	.	.	?	-114
CN1CCN(C(=O)c2cccc(-c3cnc4cnc(-c5ccccc5Oc5ccccc5)cn34)c2)CC1	.	/	/	/	/	-57.1
COc1ccc(/C(N)=N/OC(=O)c2c(-c3ccccc3Cl)noc2C)cc1OC	.	.	.	?	?	-91
Cc1nc(-c2ccccc2)sc1-c1n[nH]c(=S)n1C	.	.	.	23µM	.	.
COc1cc(-c2ccno2)ccc1S(=O)(=O)N1CCN(c2cccc(Cl)c2)CC1	.	/	.	/	/	/
COCCNC(=O)c1cnn2c(C(F)F)cc(-c3ccccc3)nc12	.	.	.	14.6µM	?	.
SMILES	Vif-A3G inh	Giardia kill	Vif-APOBEC3F blk	SW480 rereplic	MCF10A rereplic	IL-1B inflam inh
CC(C)N1C(=O)/C(=C\c2nc3ccccc3c(=O)[nH]2)c2ccccc21	.	.	.	?	?	-99.9
O=S(=O)(c1ccc(Br)cc1)c1nnn2c1nc(Nc1cccc(C(F)(F)F)c1)c1sccc12	.	/	.	/	/	/
CNC(=S)N(C)/N=C1/C(=O)N(Cc2c(Cl)cccc2Cl)c2ccccc21	.	.	.	?	18µM	.
Cc1cc(C)c(C)c(OCCOCCN2CCOCC2)c1	.	.	.	.	.	.
COc1ccccc1CNC(=O)C1CCCN(S(=O)(=O)c2ccc3c(c2)oc(=O)n3C)C1 (configuration not stated)	.	/	.	/	/	/
C/C(CC(=O)Nc1ccc(C)c(Cl)c1)=N\NC(=O)c1ccco1	.	.	.	.	18µM	.
Cc1c(C(=O)N(C)C)sc2c1c(=O)n(-c1ccc(Cl)c(Cl)c1)c(=O)n2CC(=O)N1CCCCC1C (configuration not stated)	.	/	.	/	/	/
COc1ccc(CCNC(=O)c2coc(=O)c(Br)c2)cc1	?	.	?	?	5.8µM	.
C#Cc1ccc([C@@H]2C=C(C(=O)NC3CC3)O[C@H](OCC)[C@H]2CCCO)cc1	.	.	.	.	?	.
O=C(NCC(c1ccc2c(c1)OCO2)N1CCN(c2ccccc2)CC1)C(=O)Nc1ccccc1 (configuration not stated)	.	/	.	/	/	/
Cc1cc(C(=O)NP(=O)(N2CCOCC2)N2CCOCC2)c(C)n1-c1ccc(Br)cc1	.	.	.	.	.	.
CC(Oc1ccc(Cl)cc1Cl)c1ccnc(N)n1 (configuration not stated)	.	.	.	.	.	-56.0
Cc1cccc(NCc2cc(Cl)cc(Cl)c2O)n1	.	.	.	.	.	-51
COc1ccc(Cl)cc1NC(=O)CSc1ccc2nnc(CCNS(=O)(=O)c3ccccc3)n2n1	.	/	.	/	/	/
O=c1oc2ccccc2cc1-c1nc2ccccc2o1	.	.	.	.	.	.
Nc1ccc2c(=O)[nH][nH]c(=O)c2c1	.	.	.	.	.	.
COc1cccc(NC(=O)C(Cc2ccccc2)NS(=O)(=O)c2ccc3c(c2)oc(=O)n3C)c1 (configuration not stated)	.	/	.	/	/	/
CCOC(=O)c1ccc(-n2c(CCC(=O)O)ccc2-c2cccs2)cc1	.	.	.	?	?	-69.6
CC1=C(SCc2ccccc2)C(=O)c2ccccc2C1=O	?	.	?	3.66µM	3.66µM	-69.9
CCC(C)(C)n1nnnc1CN(Cc1cc2cc(OC)ccc2[nH]c1=O)C1CCCC1	.	.	.	?	5.8µM	-53
O=C(NCc1ccccc1)c1ccc(CSc2ccccc2)o1	.	.	.	.	.	-91
Fc1ccc(N2CCN(C3=Nc4cccc5cccc3c45)CC2)cc1	.	.	.	.	?	-52
COc1ccc(-c2noc3c2-c2nc(-c4ccccc4C)sc2CC3)cc1	.	.	.	20.6µM	?	.
Oc1cc(-c2cccnc2)cc2cccnc12	?	.	?	?	10µM	/
